The campaign covered roughly 1,500 compounds. About 460 (31%) were called active.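 Rule for the calls: active = viability at or below 80% at any tested concentration, marking the compound as toxic; inactive = the rest.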 Not all results are given here. Measured potencies and affinities stand elsewhere.
assay: THP-1 cell cytotoxicity, dose response, cytotoxicity control for Vif-APOBEC3G degradation inhibitor project, THP-1 cells (AID 1117359); settings: THP-1 viability, CellTiter-Glo luminescence, 72 h; series mostly up to 40 µM

Row | Structure (SMILES) | outcome
1 | COc1cc(OC)c2c(c1O)OC(c1ccccc1)CC2=O (stereo not drawn) | inactive
2 | CCOC(=O)C1CCCC12Nc1cccc3cccc(c13)N2 (stereo not drawn) | inactive
3 | Cc1noc(C)c1COc1ccc(C(=O)OCC(=O)N2c3ccccc3NC(=O)C2(C)C)cc1 | inactive
4 | CCOc1ccc(NC(=O)C2CCCN(S(=O)(=O)c3c(C)nn(C)c3C)C2)cc1 (stereo not drawn) | inactive
5 | CC(=O)c1sc(C(=O)O)c(-c2ccco2)c1-c1ccco1 | inactive
6 | Cc1cc(CN2C(=O)c3ccccc3C2=O)cc(N2CCOCC2)c1 | inactive
7 | O=C(CCN1C(=O)c2ccccc2C1=O)NCc1ccco1 | inactive
8 | CCCC(=O)C1=C(N(C)c2ccccc2)CC(C)(C)CC1=O | inactive
9 | O=C(Nc1cccnc1)c1sc(Nc2ccccc2F)nc1-c1ccccc1 | inactive
10 | O=C(COc1ccccc1Cl)c1ccc[nH]1 | inactive
11 | C/C(=N\n1c(C)nc2ccccc2c1=O)c1ccc(C)o1 | inactive
12 | O=C(O)C(Cc1ccccc1)N1C(=O)/C(=C/C=C/c2ccco2)SC1=S (stereo not drawn) | inactive
13 | O=C1NN(c2cccc(Br)c2)C(=O)/C1=C\c1ccccc1 | inactive
14 | O=C(O)c1cc(N2N=C(C(F)(F)F)/C(=C/C=C/c3ccco3)C2=O)ccc1Cl | inactive
15 | COC(=O)C1=C(C)N(Cc2ccccc2)C(=O)/C1=C\c1ccco1 | inactive
16 | O=C1/C(=C\c2ccco2)NC(=S)N1c1ccccc1 | inactive
17 | COc1ccc(N=C2NC(=O)/C(=C\C=C\c3ccco3)S2)cc1 | inactive
18 | O=C(Nc1ccc(Cl)cc1)Nc1ccc(N2CCC(C(F)(F)F)CC2)nc1 | inactive
19 | CC1CC(C)CN(C(=O)CSCC(=O)O)C1 (stereo not drawn) | inactive
20 | Cn1c(C(=O)N[C@@H](C(=O)O)c2ccccc2)cc2cc(Cl)ccc21 | inactive
21 | C#Cc1ccc([C@H]2C=C(C(=O)N3CCOCC3)O[C@@H](OCc3ccc(CO)cc3)C2)cc1 | inactive
22 | Cc1cc(=O)n2nc(N3CCCC(C(=O)NC4CCC(C)CC4)C3)sc2n1 (stereo not drawn) | inactive
23 | O=C(O)Cc1cccc(=O)c(O)c1C(=O)O | inactive

Row | Structure (SMILES) | outcome
24 | COc1cc(NC(=O)c2noc3c2CCC3)c(OC)cc1Cl | inactive
25 | CCOC(=O)C(=O)NCc1ccc(/C=C2/N=C(C)C(C(=O)OCC)=C2O)o1 | inactive
26 | CN(C)c1nc(OCCNC(=O)COc2ccc(Cl)cc2Cl)nc(N2CCOCC2)n1 | inactive
27 | CC(=O)c1ccc(-c2nnc(CCC(=O)N(C)Cc3c(C)nc4ccccn34)o2)s1 | inactive
28 | CC(=O)Nc1nnc(-c2c(-c3c(Cl)cccc3Cl)noc2C)o1 | inactive
29 | CC1CCC/C(=C\Nc2ccc(O)cc2)C1=O (stereo not drawn) | inactive
30 | CCC1CCC2(CC1)NC(=O)N(CC(=O)Nc1ccc(OC)c(Cl)c1)C2=O (stereo not drawn) | inactive
31 | C=C(C)C(=O)Nc1cccc(C2=NOC3(C2)C[C@H](C(N)=O)N(C(=O)COc2ccc(Cl)cc2)C3)c1 (stereo partly drawn) | inactive
32 | Cc1nc2nc(-c3ccco3)nn2c(C)c1Cl | inactive
33 | CC(=O)Nc1ccc(N=Nc2ccccc2)cc1 | inactive
34 | O=S(=O)(O)c1cc(O)c2ccc(Nc3ccccc3)cc2c1 | inactive
35 | CCn1c(SC(C)C(=O)O)nc2sc3c(c2c1=O)CCC3 (stereo not drawn) | inactive
36 | COc1ccc(N/N=C(\C#N)C(=N)SCc2ccccc2)cc1 | inactive
37 | CC(=O)c1ccccc1NC(=O)COC(=O)CN1C(=O)C2CCCCC2C1=O (stereo not drawn) | inactive
38 | Cc1cc2cc3c(=O)[nH]c(=O)nc-3n(CC(O)C(O)C(O)CO)c2cc1C (stereo not drawn) | inactive
39 | CN(CCO)CC(O)CN(c1ccccc1)c1ccccc1 (stereo not drawn) | inactive
40 | Oc1cc2c(cc1O)[C@H]1c3ccc(O)c(O)c3OC[C@@]1(O)C2 | inactive
41 | C(=C\c1ccco1)/c1ccc2ccccc2n1 | inactive
42 | O=C(O)c1ccc(-n2cccc2/C=C2/NC(=O)N(c3cccc(Cl)c3)C2=O)cc1 | inactive
43 | O=C(O)c1ccc(-n2cccc2/C=C2/NC(=O)N(c3ccccc3)C2=O)cc1 | inactive
44 | COc1ccc(CCN2CC(C(=O)NCC(c3ccccc3)N(C)C)CC2=O)cc1OC (stereo not drawn) | inactive
45 | CN1CCN(C(=O)c2ccc(N(C)S(=O)(=O)c3cccs3)cc2)CC1 | inactive
46 | Cc1c(O)cc2c(c1O)C(=O)CC(c1ccc(O)cc1)O2 (stereo not drawn) | inactive

Row | Structure (SMILES) | outcome
47 | COC1=CC(=O)C(C2CC(=O)c3c(O)cc(O)cc3O2)=CC1=O (stereo not drawn) | inactive
48 | C(=N\Nc1nncn1/N=C/c1ccco1)/c1ccco1 | inactive
49 | Cn1c(=O)c2c(ncn2CC(=O)N/N=C/C=C/c2ccco2)n(C)c1=O | inactive
50 | COc1ccc(N2CCN(CC(=O)c3c(C)n(C)c4ccc(OC)cc34)CC2)cc1 | inactive
51 | COc1ccc2[nH]c(C(=O)O)c(CCN3C(=O)c4cccc([N+](=O)[O-])c4C3=O)c2c1 | inactive
52 | Cn1c2ccccc2c2ccc3c(c21)C(=O)C=CC3=O | inactive
53 | Cc1ccc(N=Nc2ccc(N)cc2C)c(S(N)(=O)=O)c1 | inactive
54 | O=C1CNC(=O)/C1=C/c1ccc(Br)cc1 | inactive
55 | O=C(COC(=O)c1ccc(O)cc1O)NNC(=O)c1cccs1 | inactive
56 | CC[n+]1ccc(C)c2cc(P(=O)(c3ccccc3)c3ccccc3)ccc21 | inactive
57 | Cc1ccc(S(=O)(=O)n2ccc(=O)[nH]2)cc1 | inactive
58 | O=C(CCS(=O)(=O)c1ccc(Br)cc1)NC1CCCC1 | inactive
59 | Cc1cc(NS(=O)(=O)c2cc(Cl)sc2Cl)no1 | inactive
60 | Cc1cc(O)cc(O)c1C(=O)Cc1cnn(-c2ccccc2)c1 | inactive
61 | CCC1=C2CC[C@H]3C(=O)NC(=O)[C@H]3[C@H]2[C@@]2(Cc3ccccc3)C(=NCC(=O)OC)OC(=O)N2C1=O | inactive
62 | CCN(CC)S(=O)(=O)c1cccc(NN=c2c(=O)c3ccccc3c2=O)c1 | inactive
63 | CCc1ccc2c(c1)cc(C)c1nnc(SCC(=O)Nc3cc(OC)c(OC)cc3C(=O)O)n12 | inactive
64 | COC/C=C/C1=CC2=CC(=O)C(C)(OC(=O)c3cnc4ccccc4n3)C(=O)C2=CN1c1ccccc1 (stereo not drawn) | inactive
65 | Nc1ccc2c(O)cc(S(=O)(=O)O)cc2c1 | inactive
66 | CCOC(=O)C1CCN(c2ncnc3cc(OC)c(OC)cc23)CC1 | inactive
67 | O=C(O)C1OC(Oc2c(-c3ccc(O)c(O)c3)oc3cc(O)cc(O)c3c2=O)C(O)C(O)C1O (stereo not drawn) | inactive
68 | COC(=O)C1=C(O)/C(=C\c2ccc(CNC(=O)C(=O)Nc3ccc(C)cc3)o2)N=C1C | inactive

Source: PubChem BioAssay AID1117359 (Southern Research Institute, 2015)
